CFTR F508del cor: F508del CFTR correction, initial screen, CFBE line, single point | CFBE cells, YFP halide quenching; stimulated with forskolin plus potentiator P3; % fluorescence drop versus neutral controls | activity (quench increase), % at 7.58 µM | 0.36% of 350,000 active;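 active = mean added fluorescence quench of at least 8% versus neutral control, with both replicates also reaching 8%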;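 also: cells transiently co-express mutant CFTR-F508del with the halide-sensitive YFP; corrector assay measuring rescue of mutant channel to the surface after 24 h compound exposure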
Vif imaging: HIV Vif self-association inhibitors, primary screen, imaging, HEK293T, single point; HEK293T cells, Vif self-association by quenched fluorescence, 24 h; inhibition, % at 7.49 µM; 0.35% of 340,000 active; AID 602346, 2012; in the data active = inhibition above about 50%, passing the limit was not always enough
FGF22 binding: binders of human FGF22 protein, primary screen, FGF22 synaptogenesis inhibitor project, biophysical, thermal shift, single point; 1.5% of 340,000 active; recombinant FGF22 thermal shift, SYPRO orange fluorescence; percent of sucrose octasulfate shift, DMSO zero; Fibroblast growth factor 22 (Homo sapiens), Q9HCT0; activity (Tm shift, normalised), % at 9.99 µM;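 active = mean Tm shift, scaled 0 neutral to 100 positive control, at about 1.3% or above, every replicate too, limit read from the data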
Target sequence (Q9HCT0 whole entry, looked up): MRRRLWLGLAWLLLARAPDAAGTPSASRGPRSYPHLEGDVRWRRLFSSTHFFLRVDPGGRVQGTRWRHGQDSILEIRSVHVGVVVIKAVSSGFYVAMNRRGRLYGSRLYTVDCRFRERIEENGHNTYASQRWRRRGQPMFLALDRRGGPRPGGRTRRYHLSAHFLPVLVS
* hit, by the source's call. Compounds with a hit are over-represented: about 1.7% of the library has one in this group of screens.

O=C(CCc1ccccc1)NNC(=O)COc1ccccc1 was read as Vif imaging 3.
Cc1cc(N)n(-c2ccc(C(=O)O)cc2)n1 was read as CFTR F508del cor 1, Vif imaging 41 and FGF22 binding 43*.
Screening CO[C@@H]1CN(C)C(=O)c2ccc(NC(=O)NC(C)C)cc2OC[C@@H](C)N(CCC(F)(F)F)C[C@@H]1C returned CFTR F508del cor 2 and FGF22 binding 0.
For CCOC(=O)CSc1ccc2ccccc2n1 the results were CFTR F508del cor 0, Vif imaging -3 and FGF22 binding 43*.
For C[C@@H]1CCCCO[C@@H](CN(C)C(=O)Cc2ccccc2)[C@@H](C)CN([C@H](C)CO)C(=O)c2cc(NS(=O)(=O)c3ccc(F)cc3)ccc2O1 the results were CFTR F508del cor 0 and FGF22 binding 0.
For Cc1cc(NC(=O)c2ccccc2)c(Cl)cc1N the results were CFTR F508del cor -2, Vif imaging 116* and FGF22 binding 0.
For O=C(COC(=O)c1cccnc1Cl)c1ccc(Cl)s1 the results were CFTR F508del cor -1, Vif imaging 0 and FGF22 binding 1.
O=C(Nc1cc(F)ccc1F)N[C@@H]1CC[C@H](CCNC(=O)c2cnccn2)O[C@H]1CO was read as CFTR F508del cor 3 and FGF22 binding 0.
Screening O=C(Oc1c(CN2CCOCC2)cc(Cl)c2cccnc12)c1ccccc1 returned Vif imaging 8 and FGF22 binding 0.
Screening Cc1ccnc(NC(=O)CCCOc2cc(=O)n(C)c3ccccc23)c1 returned CFTR F508del cor -3, Vif imaging 97* and FGF22 binding 0.
For Cc1cc2ccccc2nc1SCC(=O)NC1CCCC1 the results were CFTR F508del cor 1, Vif imaging 10 and FGF22 binding 43*.
`Cc1ccc(C2=NC(=O)/C(=C/c3cc(O)c(O)c(Br)c3)S2)cc1` gave CFTR F508del cor -2, Vif imaging 1 and FGF22 binding 43*.
`O=C(CC(=O)c1ccccn1)c1ccccc1` gave CFTR F508del cor 7, Vif imaging 8 and FGF22 binding 0.
`CCc1ccc(N2CC(C(=O)OCC(=O)NC3CC3)CC2=O)cc1` (configuration not stated) gave CFTR F508del cor 3 and Vif imaging 21.
Screening O=C(C[C@@H]1C[C@@H]2c3cc(NC(=O)NC4CCCC4)ccc3O[C@@H]2[C@H](CO)O1)NCc1cccc(F)c1 returned CFTR F508del cor -2 and FGF22 binding 0.
`CCC(=O)N(Cc1cc(=O)[nH]c2ccccc12)c1ccccc1OC` gave CFTR F508del cor -1, Vif imaging 12 and FGF22 binding 0.
For Cc1noc(N)c1C1(O)C(=O)N(C(C)C)c2ccccc21 (configuration not stated) the results were CFTR F508del cor 0, Vif imaging 47 and FGF22 binding 43*.
Cc1ccc(NC(=O)CN2C(=O)S/C(=C\c3cccn3-c3cccc(C(=O)O)c3)C2=O)cc1C was read as CFTR F508del cor 1, Vif imaging -5 and FGF22 binding 0.
Screening Fc1ccc(-c2csc(=S)[nH]2)cc1 returned CFTR F508del cor -1, Vif imaging 7 and FGF22 binding 43*.
For CCNc1nc(SCC(=O)Nc2ccc(Cl)c(Cl)c2)nc(N(C)C)n1 the results were CFTR F508del cor 1, Vif imaging 2 and FGF22 binding 45*.
C[C@@H]1CN([C@H](C)CO)C(=O)Cc2cc(NC(=O)CCN3CCOCC3)ccc2O[C@H]1CN(C)Cc1ccc(Oc2ccccc2)cc1 was read as CFTR F508del cor 0 and FGF22 binding 0.
`N#C[C@@H]1[C@@H](c2ccccc2-c2cccc(F)c2)[C@H](CO)N1C(=O)NC1CCCC1` gave CFTR F508del cor -3.
`C/C=C/c1ccc([C@H]2[C@H]3CN(C(=O)Nc4cc(F)ccc4F)CCCCN3[C@H]2CO)cc1` gave CFTR F508del cor -1 and FGF22 binding 0.
`O=C(C1CCOCC1)N1CC(=O)N2[C@H](C1)[C@H](c1ccc(C#CC3CC3)cc1)[C@@H]2CO` gave CFTR F508del cor -1.
`O=C(CN1CCOCC1)N1CC(=O)N2[C@H](CO)[C@@H](c3ccc(/C=C/c4ccccc4)cc3)[C@@H]2C1` gave CFTR F508del cor 1 and FGF22 binding 0.
COc1ccc(S(=O)(=O)NCC(=O)Nc2ccc(F)cc2)cc1 was read as CFTR F508del cor 3, Vif imaging 3 and FGF22 binding 0.
Screening C[C@H](Cc1ccccc1)Nc1ncnc2c1ncn2[C@@H]1O[C@H](CO)[C@@H](O)[C@H]1O returned CFTR F508del cor 0, Vif imaging 65* and FGF22 binding 0.
For COc1ccccc1NC(=O)N1CC[C@H]2[C@@H]1c1cc(C#Cc3ccc(F)cc3)ccc1N(C)[C@H]2CO the results were CFTR F508del cor -3 and FGF22 binding -1.
C=CCc1cccc2cc(C(=O)Nc3ccccc3C(=O)O)c(=O)oc12 was read as CFTR F508del cor -6, Vif imaging 1 and FGF22 binding 43*.
O=C(Nc1ccccn1)c1ccccc1 was read as Vif imaging -5 and FGF22 binding 0.
`Cc1cccc(NC(=O)c2ccccc2NC(=O)C2CCCCC2)c1C` gave CFTR F508del cor 8.1*, Vif imaging 4 and FGF22 binding 0.
CCOC(=O)c1c(NC(=O)CC2SC(N)=NC2=O)sc2c1CCC(C)C2 (configuration not stated) was read as Vif imaging 4.
For COc1ccc(C(=O)Nc2cccc(C(=O)N/N=C/c3ccc(OC)cc3OC)c2)cc1 the results were CFTR F508del cor 0, Vif imaging -7 and FGF22 binding 0.
For COc1cc(C(=O)OCC(=O)Nc2cc(C)on2)c([N+](=O)[O-])cc1OC the results were CFTR F508del cor -2, Vif imaging 9 and FGF22 binding 0.
`CN(C)CC(=O)Nc1ccc2c(c1)[C@H]1C[C@H](CC(=O)NCC3CC3)O[C@H](CO)[C@H]1O2` gave CFTR F508del cor 0 and FGF22 binding 0.
O=C(COC(=O)c1cccnc1Cl)Nc1cccc(S(=O)(=O)N2CCOCC2)c1 was read as CFTR F508del cor 5, Vif imaging -5 and FGF22 binding 0.
CNc1cc(NS(=O)(=O)c2ccc(N)cc2)nc(NC)n1 was read as CFTR F508del cor -1, Vif imaging 53* and FGF22 binding 0.
Cc1nnc(NC(=O)CSc2nc3[nH]ncc3c(=O)[nH]2)s1 was read as CFTR F508del cor 1, Vif imaging 2 and FGF22 binding 0.
`Cc1ccc(S(=O)(=O)N(C)C[C@H]2OCCCC[C@@H](C)Oc3ccc(NS(=O)(=O)c4cn(C)cn4)cc3C(=O)N([C@@H](C)CO)C[C@@H]2C)cc1` gave CFTR F508del cor 1 and FGF22 binding 0.

Assay outcomes (PubChem BioAssay)
